Test [1] in a line: qHTS assay to identify small molecule antagonists of the thyroid receptor (TR) signaling pathway (AID 743065). Note: nearly all actives have a fitted effect of over 55% in size. Note: potency is the fitted concentration of half-maximal effect. The method, boiled down: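 Antagonism measured as loss of luciferase signal in GH3 cells stably carrying a TRE-luciferase reporter, co-treated with compound and T3 (1 nM final) for 23.5 h at 37 C. Viability was read in the same well by CellTiter-Fluor.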
Background: qHTS replaces the single test concentration by a dilution series.

Test [2] concerns thyroid hormone receptor (rat, GH3 cells). The experiment in a line: qHTS assay to identify small molecule agonists of the thyroid receptor (TR) signaling pathway (AID 743066; calls by dose curve).
A short description of test [3]: qHTS assay to identify small molecule antagonists of the estrogen receptor alpha (ER-alpha) signaling pathway - cell viability counter screen (AID 743074; calls by dose curve; note: nearly all actives have a fitted effect of over 45% in size).
The target of test [4] is Estrogen receptor (Homo sapiens) (UniProt P03372). The experiment in a line: qHTS assay to identify small molecule agonists of the estrogen receptor alpha (ER-alpha) signaling pathway (AID 743075; calls by dose curve; note: potency is the fitted concentration of half-maximal effect).
Test [5] is described as follows: qHTS assay to identify small molecule antagonists of the estrogen receptor alpha (ER-alpha) signaling pathway using the BG1 cell line (AID 743080; calls by dose curve;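 note: BG1 cells stimulated with 17beta-estradiol alongside compound; nearly all actives have a fitted effect of over 25% in size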; note: potency is the fitted concentration of half-maximal effect). The procedure, abridged: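 BG1Luc4E2, endogenous ER-alpha, 4xERE-luc; 5 d charcoal-stripped FBS, phenol red free; 24 h plating; cpd + 17beta-estradiol 21.5 h, 37 C/5% CO2; CellTiter-Fluor viability 30 min, then ONE-Glo luciferase 30 min RT.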

Another test concerns the target Aromatase (Homo sapiens) (UniProt P11511). The experiment in a line: qHTS assay to identify aromatase inhibitors (AID 743083). Note: nearly all actives have a fitted effect of over 55% in size. Note: potency is the fitted concentration of half-maximal effect.
In test [6] the target is Estrogen receptor (Homo sapiens) (UniProt P03372). The experiment in a line: qHTS assay to identify small molecule agonists of the estrogen receptor alpha (ER-alpha) signaling pathway using the BG1 cell line (AID 743079). Note: nearly all actives have a fitted effect of over 20% in size. Note: potency is the fitted concentration of half-maximal effect. To be noted: BG1Luc4E2 cells, ERE-luciferase agonist, 22 h; activation: at 70.3 µM (top of the series).
Test [7] can be described thus: qHTS assay to identify small molecule antagonists of the estrogen receptor alpha (ER-alpha) signaling pathway using the BG1 cell line - cell viability counter screen (AID 743081).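 Note: compound given together with 17beta-estradiol as the ER stimulus; nearly all actives have a fitted effect of over 45% in size.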 Note: potency is the fitted concentration of half-maximal effect.
The target of test [8] is Estrogen receptor (Homo sapiens) (UniProt P03372). The test is described as follows: qHTS assay to identify small molecule antagonists of the estrogen receptor alpha (ER-alpha) signaling pathway (AID 743069; active = well fitted curve in the direction sought with a large enough effect in the signal ratio in the repeat runs, not every such curve was filed as active; inconclusive = weak or mixed curves, or effect the other way; inactive = no such curve, though single readings can be large or run the other way; the % refers to the signal ratio; note: potency is the fitted concentration of half-maximal effect). The method, boiled down: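 Fluorescence intensity from a beta-lactamase FRET substrate served as the read-out. Cells: HEK293 with stably integrated ER-alpha-UAS-bla reporter. Agonist 17beta-estradiol was co-added with compounds; incubation 18 hr at 37C, substrate 2 hr at room temperature.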

Each structure is given as a SMILES string. Activity calls are given as the source filed them. Unless noted, calls come from the whole dose curve; as a rule, active = well fitted curve in the direction sought with a large enough effect in the repeat runs; inconclusive = weak or mixed curves; inactive = no such curve, though single readings can be large; an effect the other way counts as inactive or inconclusive. Positions of bridges follow the written chain, without caps; N, C: chain ends. Non-standard residues stand in square brackets, D forms with d. Residues, ends and D or L forms follow the SMILES beside them. *: point of attachment. X2 = CC[C@H](C)CCCCC(=O)*; Dab = NCC[C@H](N)C(=O)O
% is set by controls: 0 for no effect and ±100 for the full control effect.

Sequence of Estrogen receptor (Homo sapiens) (P03372 whole entry, looked up): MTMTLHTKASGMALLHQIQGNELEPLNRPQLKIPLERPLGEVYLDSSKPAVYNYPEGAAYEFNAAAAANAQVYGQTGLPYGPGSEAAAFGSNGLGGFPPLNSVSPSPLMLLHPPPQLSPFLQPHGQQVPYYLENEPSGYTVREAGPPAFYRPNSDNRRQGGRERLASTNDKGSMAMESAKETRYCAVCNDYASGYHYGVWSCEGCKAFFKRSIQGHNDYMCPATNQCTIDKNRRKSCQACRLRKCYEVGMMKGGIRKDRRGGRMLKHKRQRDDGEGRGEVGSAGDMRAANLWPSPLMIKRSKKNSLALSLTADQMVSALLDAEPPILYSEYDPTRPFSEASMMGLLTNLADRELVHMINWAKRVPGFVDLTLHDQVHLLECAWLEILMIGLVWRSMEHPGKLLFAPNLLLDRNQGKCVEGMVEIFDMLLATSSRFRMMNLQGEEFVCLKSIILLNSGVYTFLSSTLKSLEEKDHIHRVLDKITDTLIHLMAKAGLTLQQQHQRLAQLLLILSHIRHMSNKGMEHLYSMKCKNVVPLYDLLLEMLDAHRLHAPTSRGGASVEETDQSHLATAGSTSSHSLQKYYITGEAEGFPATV
Sequence of Aromatase (Homo sapiens) (P11511 whole entry, looked up): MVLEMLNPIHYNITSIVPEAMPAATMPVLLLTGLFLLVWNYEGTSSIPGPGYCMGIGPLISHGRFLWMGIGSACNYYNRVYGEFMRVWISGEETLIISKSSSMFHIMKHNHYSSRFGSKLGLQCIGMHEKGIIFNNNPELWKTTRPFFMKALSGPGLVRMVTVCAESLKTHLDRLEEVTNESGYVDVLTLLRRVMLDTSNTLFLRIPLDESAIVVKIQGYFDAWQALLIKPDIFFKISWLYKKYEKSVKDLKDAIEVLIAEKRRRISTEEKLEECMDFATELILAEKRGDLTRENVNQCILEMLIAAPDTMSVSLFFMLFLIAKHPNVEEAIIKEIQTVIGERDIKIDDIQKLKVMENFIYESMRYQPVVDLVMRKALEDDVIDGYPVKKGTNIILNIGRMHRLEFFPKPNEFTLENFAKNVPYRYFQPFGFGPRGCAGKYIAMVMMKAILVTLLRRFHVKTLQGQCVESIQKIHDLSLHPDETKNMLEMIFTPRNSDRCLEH

Turning to `C=CCNC1=C2C[C@@H](C)C[C@H](OC)[C@H](O)[C@@H](C)/C=C(\C)[C@H](OC(N)=O)[C@@H](OC)/C=C\C=C(/C)C(=O)NC(=CC1=O)C2=O`, the figures for the Potency in test [1] and in [5] were 0.335 µM (active) and 0.237 µM (active), respectively. Also, the Potency entry (in test [2]; in test [3]; in test [4]; in the test with Aromatase (Homo sapiens)) was “inactive” in each case.

For the compound `C=CC[C@@H]1/C=C(\C)C[C@H](C)C[C@H](OC)[C@H]2O[C@@](O)(C(=O)C(=O)N3CCCC[C@H]3C(=O)O[C@H](/C(C)=C/[C@@H]3CC[C@@H](O)[C@H](OC)C3)[C@H](C)[C@@H](O)CC1=O)[C@H](C)C[C@@H]2OC`, the Potency result in [1], in [2], in test [3], in test [4], in test [6] and in [5] was “inactive” in each case.

As to `CNC(=O)[C@H](Cc1c[nH]c2ccccc12)NC(=O)[C@@H](CC(=O)NO)CC(C)C`, the Potency result in test [1], in test [2] and in test [3] was “inactive” in each case. Besides, in test [7], the Potency is 2.66 µM (active).

`CC(=O)N[C@@H](CC(=O)N[C@@H](CCC(=O)O)C(=O)O)C(=O)O`: the Potency result in test [1], in [2], in [3], in test [4], in test [6] and in test [5] was “inactive” throughout. The Potency result (in test [7]; in the test with Aromatase (Homo sapiens)) was “inactive” throughout.

As for `CCCCC(C)(O)C/C=C/[C@H]1[C@H](O)CC(=O)[C@@H]1CCCCCCC(=O)OC` (some centres undefined), the Potency entry (in test [1]; in test [2]; in test [3]; in test [7]; with Aromatase (Homo sapiens)) was “inactive” throughout.

For `CC[C@H](C)CCCCC(=O)N[C@@H](CCN)C(=O)N[C@H](C(=O)N[C@@H](CCN)C(=O)N[C@H]1CCNC(=O)[C@H]([C@@H](C)O)NC(=O)[C@H](CCN)NC(=O)[C@H](CCN)NC(=O)[C@H](CC(C)C)NC(=O)[C@@H](CC(C)C)NC(=O)[C@H](CCN)NC1=O)[C@@H](C)O` (X2-[Dab]T[Dab][Dab][Dab][dL]L[Dab][Dab]T; lactam 4-C), the Potency result in test [1], in test [2], in test [8], in test [3], in test [4] and in test [6] was “inactive” each time. The Potency result (in [5]; in test [7]; with Aromatase (Homo sapiens)) was “inactive” in each case.

As to `CN[C@H]1CCc2cc(OC)c(OC)c(OC)c2-c2ccc(OC)c(=O)cc21`, the Potency in test [1] and in test [5] was 0.0841 µM (active) each time. The Potency entry (in test [2]; in test [8]; in test [6]; in test [7]; in the test with Aromatase (Homo sapiens)) was “inactive” in each case.

As for `O=c1oc2cc(O)ccc2s1`, the Potency result in [1], in test [2], in [3], in test [4], in [6] and in [5] was “inactive” throughout. For the same compound, the Potency entry (in test [7]; with Aromatase (Homo sapiens)) was “inactive” throughout.

In the case of `Cc1cc(C)c(NC(=O)C[C@H](CC(=O)O)c2cccc3ccccc23)c(C(=O)N2CCC3(CCCC3)CC2)c1`, the Potency result in test [1], in test [2], in [8], in test [4], in [5] and in test [7] was “inactive” in each case. Besides, the Potency entry with Aromatase (Homo sapiens) was “inactive”. In addition, the Potency in test [6] was 29.8 µM (active).

Take `N=C(N)c1ccc(OCCCOc2ccc(C(=N)N)cc2Br)c(Br)c1`: the Potency entry in test [2] is “inactive”.

Take `C/C1=C2N=C(/C=C3N=C(/C(C)=C4\[N-][C@@](C)([C@@H]5N=C1[C@](C)(CCC(=O)NCC(C)OP(=O)(O)O[C@H]1[C@@H](O)[C@@H](n6cnc7cc(C)c(C)cc76)O[C@@H]1CO)[C@H]5CC(N)=O)[C@@](C)(CC(N)=O)[C@@H]4CCC(N)=O)[C@@](C)(CC(N)=O)[C@@H]\3CCC(N)=O)C(C)(C)[C@@H]/2CCC(N)=O.CC(=O)O.[Co]` (some centres undefined): the Potency in test [1] was 11.9 µM (active); in [7], 33.5 µM (active); in the test with Aromatase (Homo sapiens), 26.6 µM (active). Also, the Potency result in test [2] and in test [3] was “inactive” each time.

On to `COc1ccc(C[C@H](C)NC[C@@H](O)c2ccc(O)c(NC=O)c2)cc1`, for which the Potency entry in test [2], in [8], in test [3], in test [4], in test [6] and in test [5] was “inactive” each time.

With `CCCCCCCCCCCCCCCCCCCCCC(=O)Nc1ccn([C@@H]2O[C@H](CO)[C@@H](O)[C@@H]2O)c(=O)n1`, the Potency in test [1] is 18.8 µM (active). Also, the Potency entry (in test [2]; in test [3]; in test [7]; with Aromatase (Homo sapiens)) was “inactive” each time.

`NCCCC[C@H](NC(=O)[C@@H]1CCCN1C(=O)[C@@H]1CSSC[C@H](NC(=O)CNC(=O)CNC(=O)CN)C(=O)N[C@@H](Cc2ccc(O)cc2)C(=O)N[C@@H](Cc2ccccc2)C(=O)N[C@@H](CCC(N)=O)C(=O)N[C@@H](CC(N)=O)C(=O)N1)C(=O)NCC(N)=O` (H-GGGCYFQNCPKG-NH2; disulfide 4-9): the Potency entry (in [1]; in test [2]; in [3]; with Aromatase (Homo sapiens)) was “inactive” each time.

In the case of `CCCCCCCCCCCCCCCCSCC(COC)COP(=O)([O-])OCC[N+](C)(C)C` (centres undefined), the Potency is 18.8 µM (active) in test [1] and 21.3 µM [inhibitor] (active) in test [8]. The Potency result in test [3], in test [4], in [6], in test [5] and in test [7] was “inactive” in each case.

In the case of `CCC(=O)O[C@H]1CC[C@H]2[C@@H]3CCc4cc(O)ccc4[C@H]3CC[C@]12C`, the values for the Potency in test [1] and in test [4] were 26.6 µM (active) and 0.0013 µM [inconclusive] (active), respectively. Besides, the Potency result (in test [3]; in test [5]; in test [7]; with Aromatase (Homo sapiens)) was “inactive” throughout. Moreover, the activation in test [6] is 52.2% (active).

`Cc1ccc(C2(O)CCN(CCCC(=O)c3ccc(F)cc3)CC2)cc1`: the Potency entry in test [2], in [8], in test [3], in test [4], in test [6] and in test [5] was “inactive” each time. Also, the Potency result (in test [7]; with Aromatase (Homo sapiens)) was “inactive” in each case.

For the compound `CC(CC(c1ccccc1)c1ccccc1)NC(C)(C)C` (centres undefined), the Potency in test [1] was 21.1 µM (active). Further, the Potency entry (in test [2]; in test [4]; in test [6]; in test [5]; in the test with Aromatase (Homo sapiens)) was “inactive” each time.

In the case of `O=C(O[C@H]1CN2CCC1CC2)N1CCc2ccccc2[C@@H]1c1ccccc1`, the Potency in [1] is 23.7 µM (active). Also, the Potency result (in [3]; in [7]; in the test with Aromatase (Homo sapiens)) was “inactive” each time.

Take `CC(C)NCC(O)COc1ccccc1-n1cccc1` (centres undefined): the Potency entry (in test [1]; in test [2]; in test [3]; in test [7]; with Aromatase (Homo sapiens)) was “inactive” throughout.

Source of the values: PubChem BioAssay (Tox21).
